Measured values taken from PubChem BioAssay AID493244 (The Scripps Research Institute Molecular Screening Center, 2011).
The whole screen tested about 340,000 compounds, of which about 390 (0.11%) were called active. The sample holds actives, similar compounds and a random draw of the others, so the mix is not that of the screen. Values without a mark were called inactive.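 The calls were made as follows: active = inhibition above the mean inhibition of all tested compounds plus 3 SD (cut at about 17% in these data); inactive = the rest.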

These molecules were tested against Troponin I, cardiac muscle (Homo sapiens) + Troponin T, cardiac muscle (Homo sapiens) + Troponin C, slow skeletal and cardiac muscles (Homo sapiens) (UniProt P19429+P45379+P63316) (assay: calcium desensitizers of cardiac thin filaments – biochemical, IANBD-TnC fluorescence, EC70 calcium, primary screen (AID 493244;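 also: assay run at fixed EC70 calcium of 1.6 mM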)). Settings: IANBD-labeled cardiac RTF, Ca2+ fluorescence; at 7.15 µM; active compounds read high.

| Structure (SMILES) | inhibition |
| --- | --- |
| COc1ccc2c(c1)[C@]13CCCCC1C(C2)N(C)CC3 (stereo not given in full) | -1.69% |
| COC(=O)C1=C(c2ccccc2)C[C@@H]2CC[C@H]1N2C(=O)N1CCCCC1 | 4.81% |
| Cc1ccc(-c2nc3ccccc3c(=O)n2-c2ccc(Br)cn2)cc1 | -6.33% |
| COC1=C[C@@H]2[C@@H]3Cc4ccc(OC)c(O)c4[C@]2(CCN3C)CC1=O | 19.3% (active) |
| COc1ccc2c(c1O)-c1cccc3c1[C@@H](C2)N(C)CC3 | 4.82% |
